Data published in PubChem BioAssay (NCATS).
Inconclusive results are not listed. Active and inactive are the calls of the source. Calls follow the shape of the dose curve; as a rule, active = well fitted inhibition curve with a large enough effect; inconclusive = small, poorly fitted or top-dose-only effect; inactive = flat fitted curve, though single readings scatter.

Key:
Experiment in all cases: qHTS profiling for inhibitors of Plasmodium falciparum proliferation (AID 504749); also: nearly all actives have a fitted effect of over 60% in size
Conditions in all cases: P. falciparum in erythrocytes, SYBR Green DNA, 72 h; series mostly up to 28.7 µM
CP262 = test system: CP262
How it was run: (§1)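 Readout was DNA-dye fluorescence from lysed cultures, ex 485/em 535 nm. Parasitized red cells had grown 72 h with compound; data scaled between 0.29 uM artemisinin and DMSO wells and corrected using vehicle-only plates.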

CP265 = test system: CP265
How it was run: as §1

CP266 = test system: CP266
How it was run: as §1

CP268 = test system: CP268
How it was run: as §1

CP269 = test system: CP269
How it was run: as §1

CP286 = test system: CP286
How it was run: as §1

CP291 = test system: CP291
How it was run: as §1

CP297 = test system: CP297
How it was run: as §1

CP305 = test system: CP305
How it was run: as §1

CP315 = test system: CP315
How it was run: as §1

CP325 = test system: CP325
How it was run: as §1

CP329 = test system: CP329
How it was run: as §1

DFO2036 = test system: DFO2036
How it was run: as §1

DIV14 = test system: DIV14
How it was run: as §1

DIV17 = test system: DIV17
How it was run: as §1

DIV30 = test system: DIV30
How it was run: as §1

Dd2 = test system: Dd2
How it was run: as §1

ECU = test system: ECU
How it was run: as §1

FAB9 = test system: FAB9
How it was run: as §1

GB4 = test system: GB4
How it was run: as §1

HB3 = test system: HB3
How it was run: as §1

ICS = test system: ICS
How it was run: as §1

JCK = test system: JCK
How it was run: as §1

N140 = test system: N140
How it was run: as §1

P93_24 = test system: P93_24
How it was run: as §1

P94_40 = test system: P94_40
How it was run: as §1

PAD = test system: PAD
How it was run: as §1

PC15 = test system: PC15
How it was run: as §1

PC49 = test system: PC49
How it was run: as §1

SC27B = test system: SC27B
How it was run: as §1

TAB109 = test system: TAB109
How it was run: as §1

TAB113 = test system: TAB113
How it was run: as §1

TAB165 = test system: TAB165
How it was run: as §1

W2 = test system: W2
How it was run: as §1

Measured: Potency

CCCC[C@H]1C(=O)N(c2ccccc2)N(c2ccc(O)cc2)C1=O
inactive: all assays above
